Data on 37 compounds can be found in PubChem BioAssay (NCATS).

Inconclusive results are not listed. A call without a number means that no potency is given here. The source made the active and inactive calls. Calls follow the shape of the dose curve; as a rule, active = well fitted inhibition curve with a large enough effect; inconclusive = small, poorly fitted or top-dose-only effect; inactive = no such curve, though single readings can be large or run the other way.
Potency is read from the fitted curve at half-maximal effect.

The experiment has as its system Zika virus NS2B-NS3 protease (unlinked). As to the kind of experiment: Optimization of GU AMC qHTS for Zika virus inhibitors: Unlinked NS2B-NS3 protease assay (AID 1347151). Also: nearly all actives have a fitted effect of over 80% in size. The note with it: recombinant ZIKV NS2B-NS3 protease, fluorogenic AMC substrate; series mostly up to 52.5 µM. Summed up: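 In this qHTS, compounds acted on 25 nM unlinked Zika NS2B–NS3 in pH 8.0 Tris/Tween buffer. Cleavage of an AMC peptide ran 15 min at room temperature, to about 20% conversion.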
(Quantitative high-throughput screening tests each substance at several concentrations.)
Regarding `Fc1cccc(/C=N/N=C/c2cccc(F)c2)c1`, the Potency entry is “inactive”.
Take `CCNC(=O)[C@H]1O[C@@H](n2cnc3c(N)nc(NCCc4ccc(CCC(=O)O)cc4)nc32)[C@H](O)C1O` (some centres not stated): the Potency entry was “inactive”.
For `O=C(O)CCCC[C@@H]1CCSS1`, the Potency entry was “inactive”.
Consider `COc1cc2c(CCNC(C)=O)c[nH]c2cc1Cl`, for which the Potency entry is “inactive”.
For `O=C(c1ccc(OCCCc2cnc[nH]2)cc1)C1CC1`, the Potency result was “inactive”.
As for `O=C1NC(O)=NC1(c1ccccc1)c1ccccc1`, the entry is “inactive”; as for `CC(=O)/C=C1\C(=O)N(C)c2ccccc21`, “inactive”; as for `C#C[C@]1(O)CC[C@H]2[C@@H]3CCC4=Cc5oncc5CC4(C)[C@H]3CCC21C` (some centres not stated), “inactive”.
To `C[N+](C)(C)CCOP(=O)(O)OP(=O)([O-])OC[C@H]1O[C@@H](n2ccc(N)nc2=O)[C@H](O)[C@@H]1O` belongs “inactive”; to `CN1CCc2cccc3c2C1Cc1ccc(O)c(O)c1-3` (configuration not stated), 26.7 µM (active).
As for `O=C(O)CC1CCCc2ccccc2C1O` (configuration not stated), the entry is “inactive”.
Take `CN=c1nc(-c2ccccc2)n(-c2ccccc2)s1`: the Potency result is “inactive”.
As for `CC(C)(NS(=O)(=O)c1ccc(Oc2ccc(F)cc2)cc1)C(=O)NO`, the entry is “inactive”; as for `CCN(CC)c1ncnc2c1ncn2[C@@H]1O[C@H](COP(=O)(O)OP(=O)(O)C(Br)(Br)P(=O)(O)O)[C@@H](O)[C@H]1O`, “inactive”; as for `O=C(/C=C/c1ccc(O)cc1)c1ccc(O)cc1O`, “inactive”.
To `CSc1ccccc1N1CCN(CCCCCC(=O)NC2CCCc3ccccc32)CC1` (configuration not stated) belongs “inactive”.
For the compound `CCCN(CC1CC1)c1nc(C)nc(Nc2c(Cl)cc(Cl)cc2Cl)c1Cl`, the Potency entry is “inactive”.
For `CN1C2CCC1CC(OC(=O)C(O)c1ccccc1)C2` (configuration not stated), the Potency entry is “inactive”.
As for `CC(C)c1cccc(C(C)C)c1N1C(=O)c2ccc(O)cc2C1=O`, the Potency entry is “inactive”.
Turning to `C=CC(C)=C[C@@]1(C)SC(=O)C(C)=C1O`, the Potency result is “inactive”.
As for `Cc1cn([C@H]2CC(N=[N+]=[N-])[C@@H](CO)O2)c(=O)[nH]c1=O` (some centres not stated), the entry is “inactive”.
Turning to `CC1CN(S(=O)(=O)c2cccc3cnccc23)CCN1` (configuration not stated), the Potency result is “inactive”.
Take `CO[C@H]1O[C@@H]2O[C@]3(C)CC[C@@H]4[C@@H](C)CC[C@H]([C@H]1C)[C@]24OO3`: the Potency result was “inactive”.
To `O=C1NC(=O)/C(=C/c2ccc3nccnc3c2)S1` belongs “inactive”.
Regarding `COc1ccccc1CN[C@@H]1CCCN[C@@H]1c1ccccc1`, the Potency result is “inactive”.
Regarding `Nc1ccn([C@H]2O[C@H](CO)[C@@H](O)C2(F)F)c(=O)n1`, the Potency entry is “inactive”.
As for `Cn1ncc(S(=O)(=O)Cc2ccccc2)c(Br)c1=O`, the Potency entry was “inactive”.
Regarding `c1cnc2c(c1)ccc1cccnc12`, the Potency entry is “inactive”.
As for `CCCCCCCCCCCCCCCCCC(=O)OC(CC(=O)O)C[N+](C)(C)C` (configuration not stated), the Potency result is “inactive”.
To `Nc1nc2ccc(Cl)cc2n2c(-c3ccccc3)nnc12` belongs “inactive”.
As for `OC[C@H]1O[C@@H](n2cnc3c(NC4CCCCC4)ncnc32)[C@H](O)[C@@H]1O`, the Potency entry was “inactive”.
Turning to `Nc1nc(Cl)nc2c1ncn2[C@@H]1O[C@H](COP(=O)(O)OP(=O)(O)OP(=O)(O)O)[C@@H](O)[C@H]1O`, the Potency entry is “inactive”.
For `Nc1ccn([C@@H]2O[C@H](CO)[C@@H](O)[C@@H]2O)c(=O)n1`, the Potency entry is “inactive”.
As for `OCC1O[C@H]([S-])[C@H](O)[C@@H](O)[C@@H]1O.[Au+]` (some centres not stated), the Potency entry was “inactive”.
Take `CC1(C)CCC=[N+]1[O-]`: the Potency result is “inactive”.
As to `CCCCCCCC/C=C\CCCCCCCC(=O)NCCO`, the Potency entry is “inactive”.
For `COCCOc1cc2nc[nH]c(=O)c2cc1OCCOC`, the Potency entry was “inactive”.
